The campaign covered roughly 290,000 compounds. About 27,000 (9.3%) were called active. Cut-off read from the data, not from the text of the source: active = inhibition mostly above about 28% (no sharp cut-off); inactive = mostly below about 43%. For the sample, actives were picked, then their nearest neighbours and some compounds at random.
Assay: A qHTS for Small Molecule Inhibitors of Shiga Toxin; note: 0% is about no effect
Settings: Vero cells, Shiga toxin protein synthesis inhibition reporter; at 38.7 µM, hits give high values

Row | Compound | inhibition
1 | O=C(COC(=O)c1cccs1)NCc1cccs1 | 40% (active)
2 | CCOc1c2ccc(C(=O)NCc3ccc(OC(F)(F)F)cc3)cc2nn1C | 29% (inactive)
3 | CCN(C(=O)COC(=O)c1cc(NS(=O)(=O)c2ccc(Cl)c([N+](=O)[O-])c2)ccc1O)C1CCCCC1 | -7.83% (inactive)
4 | COCCCNC(=O)/C(C#N)=C/c1c(N2CCCCCC2)nc2ccccn2c1=O | -3.53% (inactive)
5 | FC(F)(F)c1cccc(N/N=C/c2ccccc2)c1 | 33.8% (inactive)
6 | CCc1ccc(N(C(=O)c2csnn2)C(C(=O)NC2CCCCC2)c2ccncc2)cc1 (stereo unspecified) | 32.9% (inactive)
7 | N/C(=N\OC(=O)/C=C/c1ccccc1)c1ccc(Br)cc1 | 6.16% (inactive)
8 | CCOc1c2ccc(C(=O)NCc3ccc4c(c3)OCO4)cc2nn1C | 9.39% (inactive)
9 | COCc1nnc(NC(=O)c2ccc3c(c2)OCO3)s1 | 59.3% (active)
10 | COC(=O)C1=C(O)/C(=C/c2ccc(OCC(=O)Nc3ccccc3)cc2)N=C1C | -18.9% (inactive)
11 | COC(=O)[C@]1(S(=O)(=O)c2ccccc2)C[C@@H]2ON=C(c3ccc(OC)cc3)[C@@H]2C1 | 13.5% (inactive)
12 | CC(O)c1cccc(NC(=O)Cc2cccc3ccccc23)c1 (stereo unspecified) | 0.246% (inactive)
13 | O=C(NNc1ncnc2c1cnn2-c1ccccc1)c1ccco1 | 35.5% (inactive)
14 | COc1ccc(/C=C/c2nnc(NC(=O)C(C)C)s2)cc1 | 42.3% (active)
15 | COc1cc(SC)ccc1C(=O)Nc1cc(C)ccn1 | 71.5% (active)
16 | CC(=N\NC(=O)c1cc(Br)ccc1O)/C(=N/O)C(=O)Nc1ccccc1 | 27.5% (inactive)
17 | COC(=O)c1cccc(N(C(=O)c2ccco2)C(C(=O)NC2CCCC2)c2ccco2)c1 (stereo unspecified) | -1.98% (inactive)
18 | Cc1ccc(C)c(NC(=O)c2ccc(OC(=O)c3ccco3)cc2)c1 | 32.9% (inactive)
19 | CC(C)=C(NC(=O)c1ccco1)C(=O)NCCc1nc2ccccc2[nH]1 | 7.12% (inactive)
20 | COc1ccc(C)cc1N(CC(=O)N1CCCC1)S(=O)(=O)c1ccccc1 | 8.24% (inactive)
21 | CCOc1ccc(C(=O)Nc2cccc(-c3ccc4nncn4n3)c2)cc1 | 35.1% (inactive)
22 | Cc1ccccc1NC(=O)C1CCCN(C(=O)NCc2ccccc2)C1 (stereo unspecified) | -9.33% (inactive)
23 | Cc1occc(=O)c1OCc1ccc(F)cc1 | -2.22% (inactive)
24 | O=C1N=C(N2CCOCC2)S/C1=C\C=C/c1ccccc1 | 66.1% (active)

Row | Compound | inhibition
25 | Cc1n[nH]c(=O)c2c1nnn2Cc1ccc(F)cc1 | 14.5% (inactive)
26 | Cc1cc(C)nc(N/N=C/c2ccc([N+](=O)[O-])o2)n1 | 12.2% (inactive)
27 | Cc1cc(C)cc(NS(=O)(=O)Cc2ccccc2)c1 | 40.6% (inactive)
28 | Cc1ccc(CNC(=O)Cc2cn(C)c3ccccc23)cc1 | 12.6% (inactive)
29 | COc1ccc(-c2csc(Cc3nc(O)cs3)n2)cc1 | 94.8% (active)
30 | COc1ccc(-c2nc(CS(=O)CC(=O)NCc3ccccc3)c(C)o2)cc1OC (stereo unspecified) | -3.29% (inactive)
31 | Cc1cc(C)cc(NC(=O)C2CCCN(S(=O)(=O)c3ccc4[nH]c(=O)ccc4c3)C2)c1 (stereo unspecified) | 14.1% (inactive)
32 | COc1ccccc1CC(=O)Nc1ccc([N+](=O)[O-])cc1OC | 2.24% (inactive)
33 | CC(=O)Oc1ccc2c(=O)oc(-c3ccc([N+](=O)[O-])cc3)nc2c1 | -6.54% (inactive)
34 | Cc1cc(=O)oc2c3c(cc(OCC(=O)NCc4ccccn4)c12)OC(C)(C)CC3 | -3.65% (inactive)
35 | O=C(/C=C/c1ccc(Cl)cc1)Nc1ccc(Br)cn1 | 34.5% (inactive)
36 | Cc1cc(=O)[nH]c(Nc2cccc(Br)c2)n1 | -10.8% (inactive)
37 | CC1CCCN(S(=O)(=O)c2ccc(-c3ccc(=O)[nH]n3)o2)C1 (stereo unspecified) | -5.12% (inactive)
38 | COc1ccccc1C(=O)NC(=S)Nc1ccccc1N1CCCCC1 | 39.8% (active)
39 | COc1cccc(NC(=O)c2nn(-c3ccc(OC)cc3OC)c(=O)c3ccccc23)c1 | -8.21% (inactive)
40 | CCOc1ccc(Br)cc1S(=O)(=O)Nc1ccc(C(=O)OC(C)C(=O)N(C)c2ccccc2)cc1 (stereo unspecified) | -0.904% (inactive)
41 | CCCc1ccc(-c2csc(NC(=O)Cc3cccs3)n2)cc1 | 13% (inactive)
42 | Cc1ccc(C(=O)NCCN2CCOCC2)cc1C | 19% (inactive)
43 | CC(=O)c1c(C)oc2ccc(NS(=O)(=O)c3ccc(C(=O)O)cc3)cc12 | 18.1% (inactive)
44 | CN(NS(=O)(=O)c1cccs1)c1ncc(C(F)(F)F)cc1Cl | -2.15% (inactive)
45 | O=C(CSC(=S)N1CCCCC1)c1c(F)cccc1F | 61.7% (active)
46 | COc1cc(OC)c(NC(=O)C2CCCN2C(=O)OCc2ccccc2)cc1Cl (stereo unspecified) | -6.5% (inactive)
47 | COc1ccc(CCNC(=O)CN2C(=O)CCSc3ccccc32)c(OC)c1 | -7.21% (inactive)
48 | Cc1ccc(CSc2nnc(-c3cnccn3)n2C)cc1 | 36.7% (inactive)

Row | Compound | inhibition
49 | CC(=O)Nc1ccc(-c2nc3ccccc3o2)cc1 | 54.7% (active)
50 | Cn1c(COc2ccc(Cl)cc2)nc2ccccc2c1=O | 46% (active)
51 | COc1cccc(CNC(=O)C2CCCN(S(=O)(=O)N3CC(C)CC(C)C3)C2)c1 (stereo unspecified) | -1.73% (inactive)
52 | CC(C)(C)n1nc2c(c1NC(=O)c1cc3ccccc3o1)CSC2 | -8.8% (inactive)
53 | Cc1[nH]c2ccccc2c1C(=O)CN1CC(C)CC(C)C1 (stereo unspecified) | -6.33% (inactive)
54 | COc1ccc(C)cc1Nc1nc(C)nc2c1oc1ccccc12 | 2.95% (inactive)
55 | O=C(CSc1nnnn1-c1ccc2c(c1)CCC2)Nc1ccc2c(c1)OCCO2 | 33.4% (inactive)
56 | Cc1ccc(CSc2nsc(C)c2C#N)cc1 | 31.1% (active)
57 | COc1cccc(N(C(=O)c2snc(C(N)=O)c2N)C(C(=O)NCC2CCCO2)c2c[nH]c3ccccc23)c1 (stereo unspecified) | -11.7% (inactive)
58 | CCOCc1nnc(NC(=O)CCS(=O)(=O)Cc2ccccc2)s1 | -3.13% (inactive)
59 | Cc1ccccc1Nc1c([N+](=O)[O-])ccc2nonc12 | -12% (inactive)
60 | Cc1cc(=O)[nH]c(N/N=C/c2ccc3c(c2)OCCO3)n1 | 44.5% (active)
61 | CN(CC(=O)Nc1ccc(N2CCOCC2)cc1)CC(=O)Nc1ccccc1[N+](=O)[O-] | -10.3% (inactive)
62 | CCc1nc2sc(C(=O)O)c(N)c2c2c1CCCC2 | -12.9% (inactive)
63 | O=C(NCCCn1ccnc1)/C(=C\c1ccccc1F)NC(=O)c1ccccc1 | -7.27% (inactive)
64 | Cn1nc(-c2ccccc2)c2cc([N+](=O)[O-])ccc21 | -6.77% (inactive)
65 | CCCCCCSc1nsc(N)n1 | 59.2% (active)
66 | COc1ccccc1CN1CCN(Cc2cc(OC)c(OC)cc2OC)CC1 | 7.78% (inactive)
67 | Cn1c(SCC(=O)C(C)(C)C)nnc1-c1ccccn1 | 51.8% (inactive)
68 | CCOC(=O)[C@@H]1[C@H]2COc3cc(OC)ccc3[C@H]2N2C(=O)N(c3ccc(F)cc3)C(=O)[C@]12C | -4.71% (inactive)
69 | CCc1[nH]nc(C(=O)N2CCCC(CO)(Cc3ccc(F)cc3F)C2)c1C (stereo unspecified) | -13.8% (inactive)
70 | COCCNc1cc(-c2ccccc2)nc2cc(-c3cccc(F)c3)nn12 | 13.9% (inactive)
71 | COc1cc(OC)c(C(=O)NC2CC(C)(C)NC(C)(C)C2)cc1OC | -5.21% (inactive)
72 | O=C(Nc1ccc(Br)cn1)c1ccc([N+](=O)[O-])o1 | 50.9% (active)

Row | Compound | inhibition
73 | Nc1nc(NCc2ccccc2)n(-c2ccccc2)n1 | -6.24% (inactive)
74 | O=C(O)c1ccccc1-c1ccccc1C(=O)Nc1cccc2ccccc12 | -18.7% (inactive)
75 | CCOC(=O)N1CCN(C(=O)c2cn(C)c3ccc(S(=O)(=O)N(CC)CC)cc3c2=O)CC1 | 2.57% (inactive)
76 | COc1ccc(CN2CCN(C(=O)CCC(=O)Nc3nnc(C(C)C)s3)CC2)cc1F | -3.9% (inactive)
77 | OCc1ccc(OCCCOc2cccc3cccnc23)cc1 | 31.7% (inactive)
78 | Cc1ccc(S(=O)(=O)N2CCN(C(=O)COC(=O)c3c(C)noc3C)CC2)c(C)c1 | -4.13% (inactive)
79 | CCn1c(Cc2ccc(OC)cc2)nnc1SCC(=O)Nc1ccc(N2CCOCC2)cc1 | 1.72% (inactive)
80 | CC1CN(C(=S)Nc2ccc(S(N)(=O)=O)cc2)CC(C)O1 (stereo unspecified) | -8.32% (inactive)
81 | Cc1ccc(OCCCCc2c(C)n[nH]c2C)cc1 | 25.2% (inactive)
82 | Cc1cc(C(C)(C)C)n2nc(C)c(-c3ccccc3)c2n1 | -4.85% (inactive)
83 | Cc1ccc2c(c1)C1CN(C)CCC1N2C(=S)Nc1ccc(Cl)cc1Cl (stereo unspecified) | 14.7% (inactive)
84 | CC(C)c1ccc(NC(=O)Cn2ncc3ccccc32)cc1 | 74.2% (active)
85 | CC(=O)Nc1cccc(Nc2nc(-c3cccs3)nc3ccccc23)c1 | 27.4% (inactive)
86 | COC(=O)/C=C\C(=O)Nc1cccc([N+](=O)[O-])c1 | 26.5% (inactive)
87 | Cc1ccc2nc(-c3ccc(Br)cc3)cn2c1 | 23.9% (active)
88 | Cc1cc(NC(=O)CCC(=O)N(Cc2ccccc2)C(C(=O)NC2CCCC2)c2ccc(C)o2)no1 (stereo unspecified) | 11.3% (inactive)
89 | C/C=C/C(=O)OCc1csc(CC(=O)Nc2ccccc2C)n1 | -12.5% (inactive)
90 | CN(C(=O)c1ccccc1)c1nccnc1C#N | -2.8% (inactive)
91 | CCc1cccc(NC(=O)CCNS(=O)(=O)c2cccc3nonc23)c1 | -3.23% (inactive)
92 | O=C(c1ccc2nc(N3CCOCC3)sc2c1)N1CCN(c2ccc(Cl)cc2)CC1 | -6.87% (inactive)
93 | O=C(Cc1c(F)cccc1Cl)N1CCN(C(=O)c2ccco2)CC1 | -5.75% (inactive)
94 | Cc1ccc(S(=O)(=O)N(C)CC(=O)OCC(=O)Nc2ccccc2)cc1 | 10.4% (inactive)
95 | Cc1ccnc(NC(=O)c2ccoc2C)c1 | 62.3% (active)
96 | Cc1onc(C(=O)Nc2ccc3c(c2)OCO3)c1[N+](=O)[O-] | 62.7% (active)
